Screening results deposited in PubChem BioAssay by several laboratories.
MITF TRPM1 HTS: activators of MITF-driven TRPM1 promoter activity in SK-MEL-5 cells | 300,000 tested, 0.75% active | activation, % at 12.5 µM | SK-MEL-5 TRPM1-promoter luciferase, 24 h; % of positive control, neutral wells = 0;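 active = mean activation of at least 80% with every replicate also reaching 80%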;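 note: 0% = neutral control wells and 100% = parthenolide positive control wells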
Statin myotox sup: suppression of simvastatin myotoxicity; C2C12 myotubes + simvastatin, ATP luminescence, 48 h; scaled: DMSO 0, geranylgeraniol control 100; rescue of ATP level, % at 7.49 µM; 330,000 tested, 0.78% active; AID 602340;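 active = mean ATP rescue above about 67%, or every replicate alone reaching that limit, limit read from the data, passing the limit was not always enough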;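 note: myotubes were challenged with 10 µM simvastatin during compound exposure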
Wnt act: Wnt/beta-catenin pathway activation. activation, % at 9.35 µM. Wnt/beta-catenin reporter cell assay, activator, plate reader. 300,000 tested, 1.2% active; in the data active = activation above about 30%, passing the limit was not always enough;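 note: 0% = neutral control wells and 100% = positive control wells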
FXN GAA850 act: activators of GAA850 frataxin (FXN) promoter; HEK293 lucGAA850 FXN promoter luciferase reporter, 24 h; percent of 10 µM SAHA response; activation, % at 6 µM; 360,000 tested, 0.56% active; AID 540364;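 active = activation above the average of all compounds screened plus 3 SD, cutoff fixed separately per campaign, cut at about 7.5% in these data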;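 note: 0% = DMSO wells and 100% = 10 µM SAHA wells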
esBAF inh: SWI/SNF esBAF complex inhibition; reporter increase, % at 12.5 µM; 350,000 tested, 2% active; mouse ES cells, Bmi1-luciferase knock-in reporter, 24 h; 100% = twice the neutral-well signal; AID 602393; in the data active = activation above about 40%;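 note: 0% = median of the plate's neutral control wells and 100% = double that signal; a rise in the Bmi1 reporter signal indicates esBAF inhibition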
* hit, by the source's call; ? = inconclusive; . = no result shown. Hits are enriched below; roughly 3.3% of the tested compounds scored in any of these assays.

SMILES | MITF TRPM1 HTS | Statin myotox sup | Wnt act | FXN GAA850 act | esBAF inh
C[C@@H]1CN([C@@H](C)CO)C(=O)c2cccc(NS(=O)(=O)c3cccs3)c2O[C@H]1CN(C)C(=O)Nc1ccc(C(F)(F)F)cc1 | . | 22 | . | . | -11
CO[C@H]1CN(C)C(=O)c2ccc(NS(=O)(=O)C3CCCCC3)cc2OC[C@@H](C)NC[C@H]1C | . | -14 | . | . | -2
COc1ccccc1-c1nc(-c2ccc(Br)cc2)no1 | 76 | 6 | . | 4 | 54*
Cc1csc(Nc2ccccc2C(F)(F)F)n1 | 1 | . | . | 3 | .
COc1ccc2oc(-c3ccco3)cc(=O)c2c1 | 78 | . | 38* | 6 | 20
O=[N+]([O-])c1cccc(C2=NC(c3ccccc3)CO2)c1 (configuration not stated) | 27 | 23 | ? | 2 | 45*
Cc1cc(C)cc(NC(=S)Nc2cccc3cnccc23)c1 | -5 | . | 0 | 0 | .
Cc1cc(N2CCOCC2)nc2ccc(NC(=O)CCC(=O)N3CCN(c4ccccc4)CC3)cc12 | 80 | -3 | 4 | 3 | 53*
O=S(=O)(c1cccs1)N1CCN(c2ccccc2Cl)CC1 | 12 | -8 | 4 | 3 | 2
CCOC(=O)c1cc(OCC)c2c(ccc3ccccc32)n1 | . | 5 | 111* | 1 | -10
COc1ccc2nc(N3CCC(C)CC3)c(C#N)cc2c1 | 84* | -3 | . | 7 | 64*
O=C(Cc1ccccc1)Nc1nnc(-c2ccco2)s1 | 60 | 22 | . | 4 | 48*
O=C(CNC(=O)c1ccncc1)N/N=C/c1ccc(Br)cc1 | -14 | 8 | -2 | 1 | -10
Cc1cccc(-c2nc(C#N)c(N3CCCCCC3)o2)c1 | 66 | 0 | . | 4 | 73*
Cc1ccccc1-c1cnc2c(c1)C(=O)N([C@H](C)CO)C[C@@H](C)[C@@H](CN(C)C(=O)c1ccncc1)O2 | . | 18 | . | . | 0
O=c1[nH]c(=O)c2[nH]c(=O)n(-c3ccccc3)c2[nH]1 | 4 | 2 | -6 | 2 | 5
CCOC(=O)c1c(NC(=O)CSc2c[nH]c3ccccc23)sc2c1CCCC2 | . | 12 | -4 | 1 | -2
O=C(O)/C=C/c1ccc(Oc2ncccn2)cc1 | . | -16 | -2 | 1 | 0
O=C(NCCCCNC(=O)c1ccccc1Cl)c1ccccc1Cl | 2 | 11 | -1 | 0 | -1
c1ccc(-c2cc(N3CCCCCC3)n[nH]2)cc1 | 2 | 93* | . | 2 | 58*
COc1cccc(NC(=O)CN(C)C(=O)c2ccc3c(c2)CC(c2ccccc2)OC3=O)c1 (configuration not stated) | -8 | 9 | 48* | 0 | 13
Cc1ccccc1-c1cnc2c(c1)C(=O)N([C@H](C)CO)C[C@@H](C)[C@H](CN(C)Cc1ccncc1)O2 | . | -2 | . | . | -1
COc1ccc(C2=CN(Cc3ccccc3)C(c3ccccc3)CC2=O)cc1 (configuration not stated) | 100* | -14 | 19 | 0 | 19
CC(=O)N1CCN(c2ccc(NC(=O)c3cc4ccccc4o3)cc2)CC1 | 8 | -26 | 3 | 2 | 4
COc1ccc(NC(=O)Nc2ccc3c(c2)[C@@H]2C[C@@H](CC(=O)N(C)C)O[C@H](CO)[C@@H]2O3)cc1 | . | 3 | . | . | -2
SMILES | MITF TRPM1 HTS | Statin myotox sup | Wnt act | FXN GAA850 act | esBAF inh
Oc1ccc(-c2cnc3ccccc3n2)cc1 | ? | . | 53* | 3 | .
O=C1CCC[C@@H]2C[C@@]3(C[C@@H]4CCN1[C@H]24)Nc1cc(Cl)c(Cl)cc1NC3=NCc1ccccc1 | 1 | 52 | 9 | -3 | 74*
O=C(Nc1ccc(Cl)c(S(=O)(=O)N2CCOCC2)c1)c1cc2ccccc2oc1=O | 27 | 2 | 3 | 2 | 82*
CN(C(=O)CSc1ncnc2ccccc12)C1CCCCC1 | 104* | 4 | 24 | 3 | 86*
CN1c2ccc(-c3ccc(C#N)cc3)cc2[C@@H]2[C@@H](CCN2C(=O)CC2CC2)[C@H]1CO | . | -2 | . | . | -3
COCC1CCCN(C(=O)c2cc(COc3ccc(C(C)=O)cc3)on2)C1 (configuration not stated) | 47 | -5 | 36* | 2 | 70*
COc1ccccc1NC(=O)N(C)C[C@H]1Oc2ncc(Br)cc2C(=O)N([C@@H](C)CO)C[C@H]1C | . | 11 | . | . | 4
CCC(=O)N(C)C[C@@H]1Oc2cc(C#CCOC)ccc2S(=O)(=O)N([C@H](C)CO)C[C@@H]1C | . | -9 | . | . | -2
Cc1ccccc1S(=O)(=O)NCC[C@H]1CC[C@H](NC(=O)C2CCC2)[C@H](CO)O1 | . | 1 | . | . | 0
Cc1ccc(Nc2nc(N)nc(CSC(=S)N3CCOCC3)n2)cc1 | . | 15 | . | 3 | -12
O=C1NC(=S)NC1=Cc1ccc(Cl)cc1Cl | -5 | -10 | -1 | 0 | 4
